Results filed as inconclusive are left out. A number with no mark means an inactive call. The source made the active and inactive calls. The call rests on the fitted dose curve; in most records, active means well fitted inhibition curve with a large enough effect; inconclusive means small, poorly fitted or top-dose-only effect; inactive means no such curve, though single readings can be large or run the other way.
Assay: Primary fluorescence-based thiol-reactive (MSTI) qHTS assay for identification of artifact compounds. (AID 1845221); further: nearly all actives have a fitted effect of over 65% in size;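 on activity change, negative = thiol reactive: thiol-reactive compounds lower the probe fluorescence signal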
Conditions: MSTI thiol-reactivity probe, 1 h; series mostly up to 53.8 µM; activity change, negative = thiol reactive: at the top concentration
Method in brief: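 In PBS pH 7.4 with 2% DMSO, each compound met 4 uM MSTI for one hour at ambient temperature, shielded from light, before fluorescence detection.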
Potency means the concentration at half of the fitted maximal effect.

| Compound | activity change, negative = thiol reactive [%] | Potency |
| --- | --- | --- |
| COc1cc(C[C@H]2C(=O)OC[C@@H]2Cc2ccc(OC)c(OC)c2)ccc1O | 12 |  |
| CCC[C@H](N[C@H]1CCc2cc(F)cc(F)c2C1)C(=O)Nc1cn(C(C)(C)CNCC(C)(C)C)cn1 | 4.1 |  |
| CCCc1ccc(OCC(=O)N(Cc2nc(-c3cccnc3)no2)C(C)C)cc1 | 30.3 |  |
| CCCCCCCOc1cc2c(cc1/C(C)=C/c1ccc(C(=O)O)cc1)C(C)(C)CCS2(=O)=O | 276 |  |
| NS(=O)(=O)c1ccc(NC(=O)Nc2ccc(F)cc2)cc1 | -1.44 |  |
| COc1cccc(N2CCN(C3=Nc4c(F)cccc4[C@H](CC(=O)O)N3c3cc(C(F)(F)F)ccc3OC)CC2)c1 | 3.84 |  |
| COc1cc2c(cc1-c1c(C)noc1C)ncc1[nH]c(=O)n(C(C)c3ccccn3)c12 (stereo not given) | 109 |  |
| CCC(CC)C(c1ccc(Nc2nc3ccccc3s2)cc1)n1cncn1 (stereo not given) | 326 |  |
| COC1CCN(C(=O)c2cc(Cc3n[nH]c(=O)c4ccccc34)ccc2F)CC1 | 61.2 |  |
| Cc1cnc(-c2ccccc2C(C)C)nc1NCc1ccc(-n2ccnn2)cc1 | 117 |  |
| COc1ccc(NC(=O)c2ccc(C(=N)N(C)C)cc2)c(C(=O)Nc2ccc(Cl)cn2)c1 | 42.1 |  |
| Fc1ccc(N2CCCCC2)c(NC(=S)c2ccncc2)c1 | -7.02 |  |
| Cn1cc(-c2ccc(S(=O)(=O)n3ccc(/C=C/C(=O)Nc4ccccc4N)c3)cc2)cn1 | 224 |  |
| Cc1cn(CCN2CCN(c3ccccc3-c3cc(C#N)cc(C(=O)NCCCN4CCCC4)c3)CC2)c2ccccc12 | -15 |  |
| Cc1cc2ncc(C(=O)NCC(C)(C)NCC(=O)N3CCC[C@H]3C#N)cn2n1 | 53.3 |  |
| Cc1cc(N2CCOCC2)ccc1Nc1nc(NC2CCCCC2)c2[nH]cnc2n1 |  | 1.68 µM (active) |
| N#C/C(=C1\Nc2ccccc2S1)c1ccnc(NCCc2cccnc2)n1 |  | 1.34 µM (active) |
| Cn1nc(C(C)(C)C)cc1C(=O)N[C@@H](Cc1cccc(Cl)c1)C(=O)NCC#N | 111 |  |
| O=C(Nc1cc(C(F)(F)F)ccc1N1CCCCC1)c1ccncc1 | 16.1 |  |
| O=C(NCC1(c2nc(-c3ccccc3)cs2)CCOCC1)c1cccc(-c2noc(C(F)(F)F)n2)c1 | 56.2 |  |
| CCC[C@@]1(CCc2ccccc2)CC(O)=C([C@H](CC)c2cccc(NS(=O)(=O)c3ccc(C(F)(F)F)cn3)c2)C(=O)O1 | 151 |  |
| Cc1ccc(CNc2ncnc3ccc(-c4ccc(CO)o4)cc23)o1 | 29.7 |  |
| CCCCCc1ccc(/C=C/C(=O)Nc2cc(Cl)ccc2C(=O)O)cc1 | 227 |  |
| CC(C)(CNC(=O)c1cccc(-c2noc(C(F)(F)F)n2)c1)c1coc(-c2ccccc2)n1 | -3.74 |  |
| CC(C)CCNC(=O)[C@H](CC(C)C)NC(=O)[C@H]1O[C@@H]1C(=O)O | -0.116 |  |
| Cc1ccc(C)c(-c2cc(C(F)(F)F)nn2-c2ccc(S(N)(=O)=O)cc2)c1 | 39.9 |  |
| O=c1[nH]c([C@@H]2CCCN2)nc2c1oc1ccc(Cl)cc12 | 2.98 |  |
| O=C(NC[C@H]1CN(c2ccc(N3CCOCC3=O)cc2)C(=O)O1)c1ccc(Cl)s1 | 65.9 |  |
| COc1cc2c(cc1OC)CN(C(=O)/C=C/c1c(-c3ccccc3)n(C)c3ncccc13)CC2 | -22.1 |  |
| CCCN1CCC=C(c2cc(-c3ccc(C)cc3)no2)C1 | 74 |  |

Reference: PubChem BioAssay (NCATS)
